Measurements as given in ChEMBL document CHEMBL1157539, “Thousands of chemical starting points for antimalarial lead identification” (Nature, 2010).

How the values were obtained:
Assay type in all cases: functional
Plasmodium falciparum [1] = assay: GSK_TCMDC: Inhibition of Plasmodium falciparum 3D7 in whole red blood cells, using parasite LDH activity as an index of growth. Test compounds present at 2uM
Plasmodium falciparum [2] = assay: GSK_TCMDC: Inhibition of Plasmodium falciparum Dd2 in whole red blood cells, using parasite LDH activity as an index of growth. Test compounds present at 2uM
HepG2 = assay: GSK_TCMDC: Percent inhibition of human HepG2 cell line. Test compounds present at 10uM.

SMILES | Inhibition (Plasmodium falciparum [1]) | Inhibition (Plasmodium falciparum [2]) | Inhibition (HepG2)
COc1ccc(/C=C/C(=O)Nc2ccc(-c3ccncc3)cc2)cc1CCCN(C)C.O=C(O)/C=C\C(=O)O | 100% | 86% | 3%
O=C(Nc1cccc(C(F)(F)F)c1)Nc1ccc(Cl)c(C(F)(F)F)c1 | 99% | 99% | 0%
COc1ccc(-c2cnc(N)c(-c3ccc(O)c(OC)c3)c2)cn1 | 97% | 98% | 23%
CCN(CC)CCN(Cc1ccc(-c2ccc(C(F)(F)F)cc2)cc1)C(=O)Cn1c(CCc2c(F)ccc(F)c2F)nc(=O)c2ccccc21.O=C(O)C(O)C(O)C(=O)O | 98% | 62% | 44%
CN(C)c1ccc(/C=C2\S/C(=N\c3ccccc3)N(c3ccccc3)C2=O)cc1[N+](=O)[O-] | 96% | 82% | 9%
CC(CN1CCN(C)CC1)C(=O)Nc1ccc(-c2ccc(-c3nc4ccccc4[nH]3)cc2)cc1 (configuration not stated) | 92% | 87% | 13%
CN(C)c1ccc(NC2=NC(N)=NC(C)(C)N2)cc1 | 95% | 5% | 0%
CC(C)CN1CCC(COc2ccc3ncn(-c4cc(O[C@H](C)c5ccccc5C(F)(F)F)c(C(N)=O)s4)c3c2)CC1 | 97% | 86% | 46%
CC(O)C1CCCCN1C(=O)c1cccc(-c2ccc(-c3nc4cc(F)ccc4[nH]3)cc2)c1 (configuration not stated) | 100% | 99% | 46%
CCCC(=O)c1cnc2c(OCCCc3c[nH]cn3)cccc2c1Nc1c(C)cccc1C | 98% | 14% | 20%
Cl.c1ccc(COc2ccc(Nc3ncnc4cnc(-c5ccc(CN6CCCCC6)o5)cc34)cc2)cc1 | 90% | 13% | 0%
Cc1nn(-c2ccccc2)nc1C(=O)N(Cc1ccc(-c2ccc(CNCCc3ccc(S(C)(=O)=O)cc3)cn2)cc1)C(C)CN(C)C.O=C(O)C(F)(F)F (configuration not stated) | 100% | 87% | 25%
COc1c(C(=O)NC2CCN(Cc3ccccc3)C2)cnc2ccccc12.Cl (configuration not stated) | 86% | 12% | 2%
O=C(NCCc1cccc(F)c1)c1cc(Br)cc(N2CCN(c3ccncc3)CC2)c1.O=C(O)C(F)(F)F | 100% | 86% | 34%
Cc1cccc2nc(-c3cccc(-c4cccc(CN5CCCC5CN)c4)c3)[nH]c12.O=C(O)C(F)(F)F (configuration not stated) | 100% | 72% | 15%
CCCCC(=O)N(CCOC)Cc1ccc(-c2ccc(CNCCC)cn2)cc1.O=C(O)C(F)(F)F | 99% | 68% | 30%
CCc1c[nH]c2c(N3CCCS3(=O)=O)cc(C(=O)N[C@@H](Cc3ccccc3)[C@H](O)CNC3CCCCC3)cc12.O=CO | 99% | 89% | 6%
COC(=O)c1cc(NC(=O)Nc2ccc(Cn3ncc(N4CCCNCC4)c(Cl)c3=O)cc2)cc(C(=O)OC)c1.O=C(O)C(F)(F)F | 96% | 90% | 0%
Fc1ccc2[nH]c3c(NCCCN4CCOCC4)ncnc3c2c1 | 98% | 2% | 14%
Cc1nc(-c2nc(NCc3ccc4c(c3)OCO4)ncc2-c2ccsc2)sc1C | 97% | 77% | 7%

SMILES | Inhibition (Plasmodium falciparum [1]) | Inhibition (Plasmodium falciparum [2]) | Inhibition (HepG2)
Cc1noc(C)c1-c1cccc(CNCc2cccc(-c3cccc(-c4nc5ccccc5[nH]4)c3)c2)c1.O=C(O)C(F)(F)F | 100% | 54% | 22%
COc1ccc2ccccc2c1CNCCCCCCNCc1c(OC)ccc2ccccc12.Cl | 100% | 35% | 99%
COc1cc2nc(-c3ccc(Br)cc3)cc(N)c2cc1OC | 98% | 69% | 90%
Cc1c(CNCCCNc2cc(=O)c3ccccc3[nH]2)sc(/C=N/O)c1Br.Cl | 82% | 0% | 0%
CCCCCN1C(=O)C(c2ccccc2)(c2ccccc2)N=C1N | 97% | 68% | 18%
Cc1cc(NCCC(=O)NCc2cccc(F)c2)nc(Nc2ccccc2)n1.O=C(O)C(F)(F)F | 94% | 15% | 0%
Cl.c1ccc(CC2=NCCN2)cc1 [TOLAZOLINE HYDROCHLORIDE] | 94% | 0% | 3%
Cc1cc(=O)c(-c2ccc(OCCSc3ccc(C(F)(F)F)cn3)cc2)c(C)[nH]1 | 97% | 96% | 2%
COC(=O)CCn1c(C2CCN(CC3CCC(NC(=O)/C=C/c4ccc(Cl)c(Cl)c4)CC3)CC2)nc2ccccc21 (configuration not stated) | 94% | 10% | 14%
O=C(O)C(F)(F)F.c1ccc2c(c1)CN(CC1CCOCC1)CC1(CCN(Cc3c[nH]c4cnccc34)CC1)O2 | 99% | 7% | 21%
Cc1cccc2sc(N(CCCn3ccnc3)C(=O)C=Cc3cccs3)nc12.Cl | 91% | 9% | 0%
O=C(O)C(F)(F)F.OCCC1CCN(Cc2ccc(-c3ccc(-c4nc5ccccc5[nH]4)cc3)cc2)CC1 | 99% | 98% | 35%
CC[C@H]1CN(CCCC(=O)c2ccccc2)CC[C@H]1CCCc1ccnc2ccc(OC(=O)c3ccccc3)cc12.O=C(O)C(=O)O | 83% | 68% | 28%
COc1cc2nc(NCCc3ccccc3)nc(N(C)Cc3ccccc3)c2cc1OC | 96% | 58% | 31%
CCn1c(-c2nonc2N)nc2c(-c3ccc(CO)o3)ncc(OCCCN)c21.O=C(O)C(F)(F)F | 93% | 97% | 0%
Clc1cc(Cl)cc(Nc2ccnc(Nc3cc(Cl)cc(Cl)c3)n2)c1 | 99% | 73% | 11%
Cc1cc(NC(=O)c2sc3ccccc3c2O)no1 | 96% | 25% | 6%
CC(C)C(=O)NC(c1cccs1)c1cc(Cl)c2cccnc2c1O (configuration not stated) | 91% | 91% | 23%
O=C(COc1cccc([N+](=O)[O-])c1)Nc1ccc(-c2nc3ccccc3[nH]2)cc1 | 99% | 5% | 12%
CS(=O)(=O)c1ccc2c(c1)CCN(CCC1CCC(NC(=O)c3cc4cccc(Br)c4[nH]3)CC1)CC2 (configuration not stated) | 92% | 7% | 27%

SMILES | Inhibition (Plasmodium falciparum [1]) | Inhibition (Plasmodium falciparum [2]) | Inhibition (HepG2)
Cc1cc(NC(=O)Nc2ccc(C(C)C)cc2)c2ccccc2n1.Cl | 99% | 16% | 7%
CN(C)Cc1cccc2nc(-c3csc(Cc4cc(Cl)ccc4OCc4ccccc4)n3)[nH]c12 | 100% | 77% | 14%
OCC1CCN(Cc2cccc(C#Cc3cc4ncnc(Nc5ccc(OCc6cccc(F)c6)c(Cl)c5)c4s3)n2)CC1 | 99% | 95% | 41%
CCOc1ccc2[nH]c(C)cc(=NN=Cc3cccc(C)n3)c2c1 | 99% | 73% | 6%
COc1cccc2c(NCc3ccccc3)nc(NCCCN3CCCCC3C)nc12 (configuration not stated) | 90% | 2% | 20%
O=C(/C=C/c1ccc(Cl)c(Cl)c1)NCCCCCN1CCCC(CNS(=O)(=O)c2cccc(C(F)(F)F)c2)C1 (configuration not stated) | 92% | 0% | 73%
COc1ccc(-c2cccc(NC(=O)c3cccc(Cl)c3)c2)cc1CN1CCN(C)CC1.O=C(O)C(F)(F)F | 100% | 48% | 27%
OC1CCC(Nc2ccc3ncc(-c4ccc5ccccc5c4)n3n2)CC1 (configuration not stated) | 95% | 94% | 52%
CC(C)C(C(=O)Nc1ccc2c(c1)OCO2)c1ccc(Cl)cc1 (configuration not stated) | 98% | 89% | 25%
CCc1ccc(NC(=O)c2ccc(CN3CCCN(Cc4cccc(O)c4)CC3)cc2)cc1.O=C(O)C(F)(F)F | 100% | 55% | 51%
COc1ccc2nccc(NCC3(O)CCN(CCc4ccc5c(c4)OCCO5)CC3)c2n1.Cl | 100% | 87% | 35%
C=CCOC1OC(COC(c2ccccc2)(c2ccccc2)c2ccccc2)C(OC(C)=O)C(OC(C)=O)C1NC(C)=O (configuration not stated) | 93% | 66% | 0%
COc1cc(NC2CCCC(NCc3cn(S(=O)(=O)c4ccccc4)c4ccccc34)C2)nc2ccccc12 (configuration not stated) | 100% | 61% | 4%
N#Cc1cccc(NC(=O)Nc2cccc(-c3cccc(-c4nc5cc(C(F)(F)F)ccc5[nH]4)c3)c2)c1 | 100% | 99% | 74%
CCNc1cc(C(=O)N[C@@H](Cc2ccccc2)[C@H](O)CNCCc2cc(OC)cc(OC)c2)cc(N2CCCCS2(=O)=O)c1.Cl | 89% | 28% | 3%
COC(=O)c1cccc(CNCc2cccc(-c3cccc(-c4nc5cc(F)ccc5[nH]4)c3)c2)c1.O=C(O)C(F)(F)F | 100% | 52% | 27%
Cc1[nH]c2ccc(O)cc2c1C1CCN(CCCCCNC(=O)/C=C/c2ccc(Cl)c(Cl)c2)CC1 | 100% | 1% | 33%
COc1cc(NC(=O)N2CCc3ccc(OCCN(C(C)C)C(C)C)cc32)cc(C(F)(F)F)c1.O=C(O)C(F)(F)F | 100% | 97% | 6%
COc1cc(Nc2ncc3c(C)nc(-c4cccc(Nc5ccc(CN6CCS(=O)(=O)CC6)cc5)c4)n3n2)cc(OC)c1OC | 90% | 79% | 2%
